The text below walks through data of PMC11062922 (Nature Chemical Biology, 2023).

Where two headings read alike, the source gives them in different places.

Holding throughout (set-up): species or system human, MV4-11 + K-562 + COLO205 + SK-N-BE2 + OVCAR-8
Experiment [1] concerns AKT2. The following applies: read-out: apparent Kd, compound concentrations: 100 nM and 1000 nM (sheet 'Samples'), n = 1.
The subject of experiment [2] is AKT3. To be noted: read-out: apparent Kd; compound concentrations: 100 nM and 1000 nM (sheet 'Samples'), CATDS: 0.118826721397903; n = 1.
The test system of experiment [3] is CDK17. To be noted: read-out: apparent Kd; compound concentrations: 100 nM and 1000 nM (sheet 'Samples'), CATDS: 8.1529480800730997E-2; n = 1.
For experiment [4], the system named is CDK9. The following applies: read-out: apparent Kd; compound concentrations: 100 nM and 1000 nM (sheet 'Samples'), CATDS: 7.5399196753672404E-2; n = 1.
The test system of experiment [5] is CSNK1A1. To be noted: read-out: apparent Kd; compound concentrations: 100 nM and 1000 nM (sheet 'Samples'), CATDS: 8.2829529423840004E-2; n = 1.
Experiment [6] has as its system HCK. The following applies: read-out: apparent Kd; compound concentrations: 100 nM and 1000 nM (sheet 'Samples'), CATDS: 0.17397087448623899; n = 1.
The test system of experiment [7] is ILK. The following applies: read-out: apparent Kd; compound concentrations: 100 nM and 1000 nM (sheet 'Samples'), CATDS: 8.7046948596417206E-2; n = 1.
Experiment [8] relates to MAP2K1. The following applies: read-out: apparent Kd; compound concentrations: 100 nM and 1000 nM (sheet 'Samples'), CATDS: 8.98649962952279E-2; n = 1.
The test system of experiment [9] is NQO1. To be noted: read-out: apparent Kd; compound concentrations: 100 nM and 1000 nM (sheet 'Samples'), CATDS: 9.3069785012321701E-2; n = 1.
The subject of experiment [10] is RIPK3. The following applies: read-out: apparent Kd; compound concentrations: 100 nM and 1000 nM (sheet 'Samples'), CATDS: 8.3707794531398802E-2; n = 1.
The subject of experiment [11] is TP53RK. To be noted: read-out: apparent Kd; compound concentrations: 100 nM and 1000 nM (sheet 'Samples'), CATDS: 8.4353152889517405E-2; n = 1.
The subject of experiment [12] is AKT1. To be noted: read-out: apparent Kd; compound concentrations: 100 nM and 1000 nM (sheet 'Samples'), CATDS: 0.213173393679812; n = 1.
Experiment [13] deals with CDK10. The following applies: read-out: apparent Kd; compound concentrations: 100 nM and 1000 nM (sheet 'Samples'), CATDS: 0.51704029448555699; n = 1.
For experiment [14], the system named is CDK6. To be noted: read-out: apparent Kd; compound concentrations: 100 nM and 1000 nM (sheet 'Samples'), CATDS: 0.20931890266427899; n = 1.
Experiment [15] relates to ADRBK1. To be noted: read-out: apparent Kd; compound concentrations: 100 nM and 1000 nM (sheet 'Samples'), CATDS: 0.236668950824271; n = 1.
Experiment [16] has as its system PIK3C3. To be noted: read-out: apparent Kd; compound concentrations: 100 nM and 1000 nM (sheet 'Samples'), CATDS: 0.27683551604583601; n = 1.
For experiment [17], the system named is PIK3CB. To be noted: read-out: apparent Kd; compound concentrations: 100 nM and 1000 nM (sheet 'Samples'), CATDS: 0.86026286553543596; n = 1.

Take `Cl.N#CCc1ccc(Nc2nccc(Nc3ccc(Oc4ccccc4)cc3)n2)cc1` [GW639905A]: the potency estimated from few doses in experiment [1] (CATDS: 8.2827110731653497E-2) is 1920 nM; in experiment [2], 954 nM; in [3], 1990 nM; in [4] it was 2420 nM; in [5], 1920 nM; in [6], 532 nM. In addition, the potency estimated from few doses in [7] was 1720 nM; in experiment [8], 1610 nM; in experiment [9], 1500 nM; in [10], 1880 nM; in experiment [11], 1850 nM.

As for `Cc1cc(Cl)cc2c1NC(=O)C2=NNc1ccc(S(N)(=O)=O)cc1` [GW279320X], the potency estimated from few doses in experiment [12] was 1720 nM; in [1] (CATDS: 0.21750959040308801), 1630 nM; in [13] it was 316 nM; in experiment [14], 1810 nM.

Regarding `Cc1cccc(Cn2ccn3c(=O)cc(N4CCOCC4)nc23)c1` [GSK2297542A], the results for the potency estimated from few doses in experiment [15], in [16] and in experiment [17] were 1590 nM, 886 nM and 48.3 nM, respectively.
